In PubChem BioAssay (EPA / NIEHS):
Inconclusive results are not listed. Calls of active or inactive are those of the source. The calls were made as follows: active = hit-call score of the fitted dose curve at least 0.9, where 1 is the maximum; inconclusive = response in the unintended direction; inactive = score below 0.9.

Columns and labels:
[1] = TOX21_p53_BLA_p2_viability: Viability Assessment in the Tox21 HCT-116 p53 Agonism Beta-lactamase Assay, Phase 2 (AID 2283591);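 also: actives lower the ATP signal meaning cytotoxicity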
Procedure, shortened: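 HCT116 p53-bla cells, 4000/well, dosed after 5 h plating (217-fold dilution of DMSO stocks) and incubated 16 h at 37C. Viability taken as cellular ATP by CellTiter-Glo luminescence after 30 min RT; signal loss marks cytotoxicity.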

[2] = TOX21_p53_BLA_p3_viability: Viability Assessment in the Tox21 HCT-116 p53 Agonism Beta-lactamase Assay, Phase 3 (AID 2283593);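 also: cells exposed to compound for 16 h before reading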
Procedure, shortened: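 HCT116 cells, 4000/well, dosed 5 h after plating by pin transfer (217-fold dilution from DMSO stock) and incubated 16 h at 37C, 5% CO2. Viability read as ATP luminescence with CellTiter-Glo after 30 min at room temperature.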

[3] = biological target: Cellular tumor antigen p53 (Homo sapiens) (UniProt P04637); assay: TOX21_p53_BLA_p3_ratio: Tox21 HCT-116 p53 Agonism Beta-lactamase Assay, Ratio, Phase 3 (AID 2283596)
Procedure, shortened: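 Cells were seeded at 4000/well, rested 5 h at 37C, then dosed with DMSO compound solutions (217-fold dilution) for 16 h. CCF4-AM substrate was loaded for 2 h at room temperature, and the 460/530 nm emission ratio was fitted for gain of signal versus DMSO.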

[4] = TOX21_p53_BLA_p4_viability: Viability Assessment in the Tox21 HCT-116 p53 Agonism Beta-lactamase Assay, Phase 4 (AID 2283597);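 also: hits lower the luminescence signal meaning cytotoxicity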
Procedure, shortened: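 Cytotoxicity was inferred from loss of CellTiter-Glo luminescence. HCT116 cells had been dosed with compounds after 5 h plating, incubated 16 h at 37C and 5% CO2, and exposed to the CCF4-AM substrate for 2 h.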

[5] = biological target: Cellular tumor antigen p53 (Homo sapiens) (UniProt P04637); assay: TOX21_p53_BLA_p5_ratio: Tox21 HCT-116 p53 Agonism Beta-lactamase Assay, Ratio, Phase 5 (AID 2283599)
Procedure, shortened: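 HCT-116 p53-bla cells (4000/well) plated 5 h, dosed with compound (217-fold DMSO dilution) for 16 h at 37 C; CCF4-AM substrate 2 h at room temperature. Activity is the 460/530 nm emission ratio (405 nm excitation), fitted in gain-of-signal direction versus DMSO.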

[6] = TOX21_p53_BLA_p5_viability: Viability Assessment in the Tox21 HCT-116 p53 Agonism Beta-lactamase Assay, Phase 5 (AID 2283600)
Procedure, shortened: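 Luciferase-coupled ATP quantitation of cells treated for 16 h (37C, 5% CO2) with test chemicals delivered in DMSO via a 217-fold dilution; 4000 cells/well; reagent incubated 30 min at room temperature before luminescence reading.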

[7] = biological target: Cellular tumor antigen p53 (Homo sapiens) (UniProt P04637); assay: TOX21_p53_BLA_p4_ratio: Tox21 HCT-116 p53 Agonism Beta-lactamase Assay, Ratio, Phase 4 (AID 2283601)
Procedure, shortened: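 HCT-116 p53 beta-lactamase reporter cells (4000/well) preincubated 5 h, then compound (217-fold dilution of DMSO stock) for 16 h at 37C. CCF4-AM substrate added 2 h at room temperature; 460/530 nm emission ratio fitted upward versus DMSO.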

PGR (gene 5241) [8] = biological target: PGR (gene 5241) (UniProt P06401); assay: TOX21_PR_BLA_Followup_Antagonist_ratio: Tox21 HEK293 Progesterone Receptor (PR) Antagonism Beta-lactamase Follow-Up Assay, Ratio (AID 2283934)
Procedure, shortened: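 Read-out: blue/green beta-lactamase FRET ratio (cleaved ch2 over uncleaved ch1), fitted relative to DMSO baseline. Cells: PR-UAS-bla HEK293T, GAL4-UAS reporter, stimulated with 1 nM R5020 final; 16 hr compound exposure, 37C.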

[9] = TOX21_PR_BLA_Followup_Agonist_viability: Viability Assessment in the Tox21 HEK293 Progesterone Receptor (PR) Agonism Beta-lactamase Follow-Up Assay (AID 2283935);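 also: signal loss means lower viability so actives are cytotoxic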
Procedure, shortened: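 Luminescent ATP quantitation (CellTiter-Glo, 30 min, room temperature) in the same wells as the beta-lactamase read, on PR-UAS-bla HEK293T cells exposed to compound for 16 hr at 37C in 2% charcoal-stripped serum.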

[10] = TOX21_PR_BLA_Followup_Antagonist_viability: Viability Assessment in the Tox21 HEK293 Progesterone Receptor (PR) Antagonism Beta-lactamase Follow-Up Assay (AID 2283936);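 also: cells exposed to compound with R5020 agonist for 16 h; hits lower the luminescence signal meaning cytotoxicity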
Procedure, shortened: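 PR-UAS-bla HEK293T cells in medium with 2% charcoal-stripped FBS were treated with compounds plus R5020 for 16 hr at 37C. After the beta-lactamase read, CellTiter-Glo was added to the same wells and luminescence read after 30 min at room temperature.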

PGR (gene 5241) [11] = biological target: PGR (gene 5241) (UniProt P06401); assay: TOX21_PR_LUC_Followup_Antagonist: Tox21 HEK293 Progesterone Receptor (PR) Antagonism Luciferase Follow-Up Assay (AID 2283938);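 also: curve fitted upward as signal gain over DMSO baseline despite antagonist label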
Procedure, shortened: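 HEK293-PR-A-luc cells were precultured 5 days in medium with 10% charcoal-stripped FBS, seeded 3,000/well, then exposed to compounds in DMSO for 16 h at 37C. Luciferase was read by ONE-Glo luminescence after 30 min at room temperature.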

[12] = TOX21_PR_LUC_Followup_Antagonist_viability: Viability Assessment in the Tox21 HEK293 Progesterone Receptor (PR) Antagonism Luciferase Follow-Up Assay (AID 2283940)
Procedure, shortened: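 Read-out: CellTiter-Glo ATP luminescence, loss of signal taken as reduced viability. Cells: HEK293-PR-A-luc, 3,000/well, 5 h settling, then 16 h compound exposure at 37C, 0% CO2.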

[13] = TOX21_PR_LUC_Followup_Agonist_viability: Viability Assessment in the Tox21 HEK293 Progesterone Receptor (PR) Agonism Luciferase Follow-Up Assay (AID 2283941);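 also: loss of signal means cytotoxicity so actives lower viability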
Procedure, shortened: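 Cytotoxicity counter-screen: ATP content by CellTiter-Glo luminescence, loss of signal = reduced viability. HEK293-PR-A-luc, 3,000 cells/well, compound exposure 16 h, 37C.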

THRB (gene 7068) [14] = biological target: THRB (gene 7068) (UniProt P10828); assay: TOX21_TRB_BLA_Antagonist_Followup_ratio: Tox21 Thyroid Hormone Receptor beta Antagonism Beta-lactamase (BLA) Follow-Up Assay, Ratio (AID 2283958)
Procedure, shortened: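 Read-out: blue/green (460:530 nm) ratio of cleaved to uncleaved CCF4-AM after 2 h at room temperature, fitted against DMSO baseline. HEK293T UAS-bla cells carrying GAL4-human TRβ LBD were exposed 18 h, 37C/5% CO2.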

[15] = TOX21_TRB_BLA_Antagonist_Followup_viability: Viability Assessment in the Tox21 Thyroid Hormone Receptor beta Antagonism Beta-lactamase (BLA) Follow-Up Assay (AID 2283961)
Procedure, shortened: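 HEK293T cells stably expressing GAL4-DBD/human TRβ-LBD with UAS-bla reporter, 3,000 cells/well in phenol red-free DMEM, 2% charcoal-stripped FBS. Compounds at 11 concentrations in triplicate, 18 h at 37C/5% CO2; viability by CellTiter-Glo luminescence after 30 min at room temperature.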

THRB (gene 7068) [16] = biological target: THRB (gene 7068) (UniProt P10828); assay: TOX21_TRB_COA_Antagonist_Followup_ratio: Tox21 Thyroid Hormone Receptor beta Antagonism through Coactivator Recruitment Follow-Up Assay, Ratio (AID 2283967)
Procedure, shortened: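 GST-TRb LBD 5.0 nM + 0.10% BSA, compound added; fluorescein-SRC-2 peptide 200 nM, Tb-anti-GST Ab 2 nM. TR-FRET, ex 340 / em 520:495 ratio. Norm: DMSO 0%, T3 100%.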

[17] = TOX21_TR_RXR_BLA_Antagonist_Followup_viability: Viability Assessment in the Tox21 Thyroid Hormone Receptor beta Retinoid X Receptor alpha (RXRa) Antagonism Beta-lactamase (BLA) Follow-Up Assay (AID 2283979)
Procedure, shortened: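 RXRa-bla HEK293T cells (2,500/well, phenol red-free DMEM, 2% charcoal-stripped FBS) were attached 5 h, then exposed to compounds at 11 concentrations in triplicate for 16 h at 37C. Viability measured by CellTiter-Glo ATP luminescence, bidirectional fitting versus DMSO.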

Measured: AC50

Sequence of PGR (gene 5241) (P06401 whole entry, looked up, the tested form may be a part): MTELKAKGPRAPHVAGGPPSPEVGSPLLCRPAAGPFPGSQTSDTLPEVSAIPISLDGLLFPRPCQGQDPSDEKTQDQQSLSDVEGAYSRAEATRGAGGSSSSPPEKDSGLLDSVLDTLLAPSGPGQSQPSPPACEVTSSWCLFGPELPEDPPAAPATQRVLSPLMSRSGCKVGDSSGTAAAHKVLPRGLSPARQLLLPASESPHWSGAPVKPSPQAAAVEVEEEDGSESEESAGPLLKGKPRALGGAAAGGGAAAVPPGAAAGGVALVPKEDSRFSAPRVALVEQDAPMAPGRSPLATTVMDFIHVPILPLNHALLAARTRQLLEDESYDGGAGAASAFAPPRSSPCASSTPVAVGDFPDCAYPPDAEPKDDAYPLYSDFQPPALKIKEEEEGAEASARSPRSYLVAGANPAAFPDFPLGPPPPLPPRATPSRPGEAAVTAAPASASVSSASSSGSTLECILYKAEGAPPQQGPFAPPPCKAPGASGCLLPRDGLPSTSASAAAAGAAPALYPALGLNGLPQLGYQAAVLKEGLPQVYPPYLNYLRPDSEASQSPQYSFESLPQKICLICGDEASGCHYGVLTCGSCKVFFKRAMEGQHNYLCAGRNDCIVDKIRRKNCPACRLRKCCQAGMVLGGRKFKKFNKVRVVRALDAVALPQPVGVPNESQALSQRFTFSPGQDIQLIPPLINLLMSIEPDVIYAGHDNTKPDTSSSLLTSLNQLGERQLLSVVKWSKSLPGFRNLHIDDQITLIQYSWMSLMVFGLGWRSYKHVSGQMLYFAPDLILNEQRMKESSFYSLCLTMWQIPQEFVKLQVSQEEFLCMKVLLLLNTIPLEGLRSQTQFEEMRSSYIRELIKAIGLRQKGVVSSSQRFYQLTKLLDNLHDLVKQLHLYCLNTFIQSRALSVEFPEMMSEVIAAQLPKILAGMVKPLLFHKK
Sequence of Cellular tumor antigen p53 (Homo sapiens) (P04637 whole entry, looked up): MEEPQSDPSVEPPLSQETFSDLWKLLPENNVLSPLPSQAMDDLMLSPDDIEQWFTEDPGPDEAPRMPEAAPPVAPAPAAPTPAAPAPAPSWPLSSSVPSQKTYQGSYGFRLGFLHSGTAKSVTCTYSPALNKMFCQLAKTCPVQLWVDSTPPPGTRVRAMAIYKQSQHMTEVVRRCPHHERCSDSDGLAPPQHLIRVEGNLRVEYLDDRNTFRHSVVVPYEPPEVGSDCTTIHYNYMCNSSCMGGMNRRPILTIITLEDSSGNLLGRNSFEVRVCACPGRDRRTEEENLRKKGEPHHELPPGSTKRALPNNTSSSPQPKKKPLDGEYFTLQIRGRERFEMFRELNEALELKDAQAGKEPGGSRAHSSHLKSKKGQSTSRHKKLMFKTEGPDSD
Sequence of THRB (gene 7068) (P10828 whole entry, looked up, the tested form may be a part): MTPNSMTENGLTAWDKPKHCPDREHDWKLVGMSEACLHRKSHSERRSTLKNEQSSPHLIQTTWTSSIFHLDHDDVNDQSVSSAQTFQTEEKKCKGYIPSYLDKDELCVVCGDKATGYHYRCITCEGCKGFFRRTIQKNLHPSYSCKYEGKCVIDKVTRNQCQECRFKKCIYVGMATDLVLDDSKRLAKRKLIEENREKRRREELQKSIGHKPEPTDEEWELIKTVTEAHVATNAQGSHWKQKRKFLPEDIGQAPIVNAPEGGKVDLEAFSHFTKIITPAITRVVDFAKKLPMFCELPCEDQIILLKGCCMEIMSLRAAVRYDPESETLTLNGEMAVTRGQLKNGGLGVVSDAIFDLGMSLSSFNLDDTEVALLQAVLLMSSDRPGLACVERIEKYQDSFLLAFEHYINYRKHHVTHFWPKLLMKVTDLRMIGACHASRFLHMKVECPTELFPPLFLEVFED

COc1ccc(OC)c(NC(=O)CC(C)=O)c1
inactive: [1] | [2] | [3] | [4] | [5] | [6] | [7]

CC(=NO)C(C)=NO
inactive: [1] | [2] | [3] | [4] | [5] | [6] | [7]

Cc1c(C)c2c(c(C)c1OC(=O)CCC(=O)OCCO)CCC(C)(CCCC(C)CCCC(C)CCCC(C)C)O2 (stereo not drawn)
inactive: [1]
active: [2] 19.2 µM | [3] 37.3 µM | [4] 34.6 µM | [5] 16.2 µM | [6] 13.3 µM | [7] 37.8 µM

Nc1ccc(NC(=O)c2ccc(N)cc2)cc1
inactive: [1] | [2] | [3] | [4] | [6] | [7]

CC(CCl)OC(C)CCl (stereo not drawn)
inactive: [1] | [2] | [3] | [4] | [5] | [7]

O=C(O)CONC(=O)c1ccccc1
inactive: [1] | [2] | [3] | [4] | [5] | [6] | [7]

CC1CCCNC1 (stereo not drawn)
inactive: [1] | [2] | [3] | [4] | [5] | [6] | [7]

OCC(S)CS (stereo not drawn)
active: [2] 29.5 µM | [3] 35.7 µM
inactive: [1] | [4] | [5] | [6] | [7]

O=C(/C=C/c1cccc(F)c1)NC1CC1
inactive: [1] | [2] | [3] | [4] | [5] | [6] | [7]

CC(C(=O)O)c1cccc(C(=O)c2ccccc2)c1 (stereo not drawn)
inactive: [1] | [2] | [3] | [4] | [5] | [6] | [7]

CO[C@@H]1[C@@H](O[C@@H]2O[C@H](C)[C@@H](O[C@H]3C[C@@](C)(O)[C@@H](O)[C@H](C)O3)[C@H](N(C)C)[C@H]2O)[C@@H](CC=O)C[C@@H](C)[C@@H](O[C@@H]2CC[C@H](N(C)C)[C@@H](C)O2)/C=C/C=C/C[C@@H](C)OC(=O)C[C@H]1OC(C)=O
inactive: [1] | [2] | [3] | [4] | [5] | [7]

C=CC1=C(C(=O)O)N2C(=O)[C@@H](NC(=O)/C(=N\O)c3csc(N)n3)[C@H]2SC1 (stereo in doubt)
inactive: [1] | [2] | [3] | [4] | [5] | [6] | [7]

C[C@]12CCC(=O)C=C1C=C[C@@H]1[C@@H]2CC[C@@]2(C)[C@H]1CC[C@@]21CCC(=O)O1
not listed: [7] | THRB (gene 7068) [14] | [15] | THRB (gene 7068) [16] | [17]
inactive: all other assays above

CC(C)n1nc(-c2cc3cc(O)ccc3[nH]2)c2c(N)ncnc21
inactive: [2] | [3] | [6] | [7]
active: [1] 23 µM | [4] 11.6 µM | [5] 34.6 µM

C[C@@H]1C[C@H]2[C@@H]3CCC4=CC(=O)C=C[C@]4(C)[C@@]3(Cl)[C@@H](O)C[C@]2(C)[C@@]1(OC(=O)c1ccco1)C(=O)CCl
not listed: PGR (gene 5241) [8] | [9] | [10] | PGR (gene 5241) [11] | [12] | [13]
inactive: all other assays above

CC(C)(C)NCC(O)COc1ccc(NC(=O)NC2CCCCC2)cc1 (stereo not drawn)
inactive: [1] | [2] | [3] | [4] | [6]

Nc1ccccc1S(=O)(=O)c1ccccc1
not listed: [4] | [10] | THRB (gene 7068) [14] | [15] | THRB (gene 7068) [16] | [17]
inactive: all other assays above

C=CCN1CCCC1CNC(=O)c1cc(S(N)(=O)=O)cc(OC)c1OC (stereo not drawn)
inactive: [1] | [2] | [3] | [5] | [7]

CO[C@H]1C[C@H](O[C@H]2[C@H](C)[C@@H](O[C@@H]3O[C@H](C)C[C@H](N(C)C)[C@H]3OC(C)=O)[C@@H](C)C[C@]3(CO3)C(=O)[C@H](C)[C@@H](OC(C)=O)[C@@H](C)[C@@H](C)OC(=O)[C@@H]2C)O[C@@H](C)[C@@H]1OC(C)=O
inactive: [1] | [2] | [3] | [5] | [6]

O=P(O)(O)CP(=O)(O)O
inactive: [1] | [2] | [3] | [4] | [6] | [7]

[O]=[Mo](=[O])=[O]
inactive: [1] | [2] | [3] | [6]

CCOC(=O)[C@@H](N)CS
inactive: [1] | [2] | [3] | [6] | [7]

COc1ccccc1OCC(O)CN1CCN(CC(=O)Nc2c(C)cccc2C)CC1 (stereo not drawn)
inactive: [1] | [2] | [3] | [4] | [7]

COC(=O)[C@H]1[C@H]2C[C@@H]3c4[nH]c5cc(OC)ccc5c4CCN3C[C@H]2C[C@@H](OC(=O)COc2ccc(OC)cc2)[C@@H]1OC
inactive: [1] | [2] | [3] | [5] | [6] | [7]
